# PubChem BioAssay (EPA / NIEHS)
# The source made the active and inactive calls. The calls were made as follows: active = hit-call score of the fitted dose curve at least 0.9, where 1 is the maximum; inactive = score below 0.9.
# Test: ATG_TCF_b_cat_CIS: Attagene CIS-FACTORIAL HepG2 Assay for human T-Cell-Factor with beta-catenin (TCF/b-cat) (AID 2282965)
# Conditions: HepG2 TCF/beta-catenin cis-reporter transcription, actives raise or lower the signal
# Experimental: ATG_CIS is a cell-based, multiplexed-readout assay that uses HepG2, a human liver cell line, with measurements taken at 24 hours after chemical dosing in a 24-well plate.ATG_TCF_b_cat_CIS is one of 52 assay component(s) measured or calculated from the ATG_CIS assay. It is designed to make measurements of mRNA induction, a form of inducible reporter, as detected with fluorescence intensity signals by Reverse transcription polymerase chain reaction (RT-PCR) and Capillary electrophoresis technology.Data from the assay component ATG_TCF_b_cat_CIS was analyzed into 1 assay endpoint. This assay endpoint, ATG_TCF_b_cat_CIS, was analyzed with bidirectional fitting relative to DMSO as the negative control and baseline of activity. Using a type of inducible reporter, measures of mRNA for gain or loss-of-signal activity can be used to understand the reporter gene at the transcription factor-level as they relate to the gene TCF7 and TCF7L2 and LEF1 and TCF7L1. Furthermore, this assay endpoint can be referred to as a primary readout, because this assay has produced multiple assay endpoints where this one serves a reporter gene function. To generalize the intended target to other relatable targets, this assay endpoint is annotated to the dna binding intended target family, where the subfamily is HMG box protein.
# Human liver HepG2 cells are transiently transfected with multiple reporter transcription units (MRTUs) in 6-well plates using FuGene 6 reagent (Roche; 3 ml FuGene/1 mg DNA). The MRTU constructs are regulated by a cis-regulating element (promoter). […] A major difference between the CIS and TRANS system is that in CIS activities of endogenous TFs are measured, whereas the TRANS assay evaluates changes in activities of exogenous, chimeric NR-Gal4 proteins. […] At the end of 24 hour incubation, total RNA was isolated using TriZol reagent (Invitrogen). The isolated RNA is then reverse-transcribed using oligo(dT) primer and Mo-MLV reverse transcriptase (Invitrogen) with DNAse I (Ambion) treatment for 30 min. The one-tenth of the produced cDNA was amplified by PCR using Taq DNA polymerase (Invitrogen) and two reporter sequence-specific primers. The PCR products were fluorescently labeled by primer extension with 6-arboxyfluorescein (6-FAM) 5'-labeled reporter sequence-specific primer (2 min at 95 C, 20 s at 68 C and 10 min at 72 C) and these products were digested with 5U of HpaI (New England Biolabs) for 2h at 37 C. The fragments were purified using Qiaquick PCR columns (Qiagen), analyzed on an ABI 3130xL genetic analyzer (Applied Biosystems) with peak positions identified by using a set of X-rhodamine (ROX)-labeled MapMarker1000 molecular weight standards (BioVentures). The raw capillary electrophoresis data was processed using Attagraph software (Attagene).
Compound,outcome,AC50
OCCc1ccccc1,inactive,–
CCOc1ccc(NC(=O)CC(C)=O)cc1,inactive,–
CC(C)CC(C)CC(O)CC(C)C (stereo not given),inactive,–
C1CCOC1,inactive,–
Cc1ccc2c(c1)C(=O)OC2=O,inactive,–
c1ccc(CN(Cc2ccccc2)Cc2ccccc2)cc1,inactive,–
Brc1ccc(Br)c(Br)c1,inactive,–
CC/C=C\CCOC(=O)CC,inactive,–
O=CN1CCOCC1,inactive,–
C1=CC2C3C=CC(C3)C2C1 (stereo not given),inactive,–
COc1ccc(CCN2CCC(Nc3nc4ccccc4n3Cc3ccc(F)cc3)CC2)cc1,inactive,–
O=C(O)CCCCCCCCCCCC(=O)O,inactive,–
CN(C)c1ccncc1,inactive,–
OCC(O)c1ccccc1 (stereo not given),inactive,–
Cc1ccc(OC(=O)c2ccccc2O)cc1,inactive,–
CCOC(=O)CC(C)O (stereo not given),inactive,–
COC(C)(C)CCCC(C)CC=O (stereo not given),inactive,–
NCCNc1cccc2ccccc12,–,49.8 µM (active)
CCCCOCC,inactive,–
Cc1cc(C)nc(NS(=O)(=O)c2ccc(N)cc2)n1,inactive,–

Compound,outcome,AC50
CCCCCCC(C)(C)S,inactive,–
CC(C)(C)OC(=O)c1ccc(O)cc1,inactive,–
CCCCCCCCC=CCCCCCCCC1=NCCN1CCO,inactive,–
C=CCN(CC=C)CC=C,inactive,–
C[Si](C)(C)O[Si](C)(C)C,inactive,–
CS(=O)(=O)c1ccc(Cl)cc1,inactive,–
CCCCCCC(O)CCCCCCCCCCC(=O)O (stereo not given),inactive,–
C[C@H]1O[C@@H](O[C@H]2[C@@H](O)C[C@H](O[C@H]3[C@@H](O)C[C@H](O[C@H]4CC[C@@]5(C)[C@H](CC[C@@H]6[C@@H]5C[C@@H](O)[C@]5(C)[C@@H](C7=CC(=O)OC7)CC[C@]65O)C4)O[C@@H]3C)O[C@@H]2C)C[C@H](O)[C@@H]1O,–,1.03 µM (active)
Clc1cc(Cl)c(-c2c(Cl)c(Cl)cc(Cl)c2Cl)cc1Cl,inactive,–
CCN(CCC#N)c1ccc(N=Nc2ccc([N+](=O)[O-])cc2)cc1,inactive,–
N[C@@H](Cc1cc(I)c(Oc2cc(I)c(O)c(I)c2)c(I)c1)C(=O)O,inactive,–
CCOC(=O)COC(=O)c1cc(Oc2ccc(C(F)(F)F)cc2Cl)ccc1[N+](=O)[O-],inactive,–
COc1ccc(CCC(C)=O)cc1,inactive,–
CN(C)CCOC(C)(c1ccccc1)c1ccccn1 (stereo not given),inactive,–
COc1ccccc1[N+](=O)[O-],inactive,–
C[C@H](CCC(=O)NCC(=O)O)[C@H]1CC[C@H]2[C@@H]3[C@H](O)C[C@@H]4C[C@H](O)CC[C@]4(C)[C@H]3C[C@H](O)[C@]12C,inactive,–
c1ccc2[nH]cnc2c1,inactive,–
Nc1ccn([C@H]2CS[C@@H](CO)O2)c(=O)n1,inactive,–
CCC(Cl)C(Cl)C(Cl)CC(Cl)C(Cl)C(C)Cl (stereo not given),inactive,–
OCCOCCN1CCN(C2=Nc3ccccc3Sc3ccccc32)CC1,inactive,–
